# Measured values reported in PubChem BioAssay.
# Values joined by “and” are separate entries in the source; they are usually repeats but may differ in a detail not shown here. Equal entries are not always repeated. Active and inactive are the calls of the source.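 Rule for the calls, unless noted: active = compounds killing one labelled cell type while sparing the other, by normalised counts and ratio limits, not self-fluorescent; inactive = the rest.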
# Experiments:
# [1] = P. berghei load reduction in hepatocytes – cell-based, HepG2, luciferase luminescence, HepG2 viability, primary screen (AID 624349; in the data active = parasite load remaining mostly below about 12%, no sharp cut-off; inactive = mostly above about 10%;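 note: 100% = mean of DMSO negative control wells on the same plate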); conditions: P. berghei liver stage in HepG2, luciferase luminescence, concentration not given here; parasite load remaining: stronger effect = lower value; viability: measured here: HepG2 viability without parasites
# [2] = EMT-state selective cytotoxicity in co-culture – imaging, PC-3E GFP, TEM4-18 mCherry, primary screen (AID 1345086); conditions: PC-3E GFP / TEM4-18 mCherry co-culture, imaging cell counts, at 1 µM; for red/green cell ratio (normalised): actives lie on both sides;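 for all read-outs here: cells exposed to compound for 72 h before imaging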;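 for red/green cell ratio (normalised): normalised mesenchymal count divided by normalised epithelial count so high means epithelial killing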
# [3] = system: Aerobactin synthetase IucA (Klebsiella pneumoniae hvKP1); assay: IucA enzyme inhibition, primary screen, biochemical, Spectrum library (AID 1346200; call rule not given here;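 note: 100% = wells without compound and 0% = wells lacking enzyme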); conditions: malachite green pyrophosphate, A620, at 8 µM, stronger effect = lower value
# [4] = viability loss with induced miR-34 in A549 – imaging, A549 dox-inducible miR-34, nuclei and caspase counts, primary screen (AID 1347080;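 active = compounds whose cell count with miR-34 switched on is under 0.7 times the count with it off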); conditions: A549 miR-34 inducible, Hoechst nuclei count, 48 h
# [5] = compounds altering circadian rhythm period length – cell-based, LOPAC library, luminescence reporter (AID 2774; call rule not given here;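 note: values are relative to mean of DMSO wells on each plate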); conditions: circadian reporter cells, at 7 µM, actives lie on both sides
# [6] = compounds altering viability of human ES cells (AID 493140; call rule not given here;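 note: cells exposed to compounds for four days before counting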); conditions: human embryonic stem cell survival screen; stronger effect = higher value
# [7] = system: Hepatitis C virus NS3 helicase; assay: blockers of NS3h binding to ssDNA – biochemical, fluorescence polarization, LOPAC1280 library, primary screen (AID 687035; in the data active = inhibition above about 37%); conditions: Purified HCV NS3 helicase, Cy5-dT15 ssDNA binding fluorescence polarization; stronger effect = higher value; concentration not given here
# [8] = compounds altering Cy5-DNA-NS3h complex signal – biochemical, LOPAC1280, artefact control for HCV NS3 helicase inhibitor project (AID 687037; call rule not given here); conditions: Cy5-DNA-NS3h complex fluorescence interference counterscreen
# [9] = system: Aerobactin synthetase IucA (Klebsiella pneumoniae); assay: inhibition of K. pneumoniae IucA enzyme – biochemical, Tocris library, absorbance (AID 1345561; call rule not given here;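 note: 100% = enzyme without compound and 0% = no enzyme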); conditions: purified IucA enzyme assay, absorbance (OD) read-out; stronger effect = lower value;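 tested at 8 µM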
# [10] = system: Aerobactin synthetase IucA (Klebsiella pneumoniae, hypervirulent); assay: biochemical IucA inhibition screen of LOPAC library by absorbance (AID 1346212; call rule not given here;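 note: 100% = no compound wells and 0% = no enzyme wells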); conditions: IucA enzyme assay, absorbance (OD) readout; stronger effect = lower value;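 tested at 8 µM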
# [11] = blockers of cellular phospholipid synthesis – cell-based, LOPAC library, screen 4, primary screen (AID 1347384; call rule not given here); conditions: animal cells, phospholipid biosynthesis inhibition screen; at 10 µM
# [12] = MELAS cybrid and Rieske KO viability enhancers – cell-based, MELAS cybrids, Rieske KO mouse fibroblasts, CellTiter-Glo, primary screen (AID 1508586;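 active = mean z-score across replicates of 1.96 or higher in either the MELAS or the Rieske mutant cell line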;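 note: z relative to plate mean and SD of compound and empty wells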); conditions: low glucose
# [13] = counts scaled to control wells, 1 = unselective
# [14] = measured here: epithelial PC-3E GFP cell survival
# [15] = measured here: mesenchymal TEM4-18 mCherry cell survival
smiles,measurement,setting,value
COc1cc2c(cc1OC)[C@@]13CCN4CC5=CCOC6CC(=O)N2C1[C@H]6[C@H]5C[C@H]43 (stereo partly drawn),parasite load remaining,[1],97.7% (inactive) and 56.5% (inactive)
same,viability,[1],63.5% and 87.4%
same,red/green cell ratio (normalised),[2],1.35 (inactive)
same,red/green cell ratio (normalised),[2]; [13],0.96 (inactive)
same,normalised cell number,[2]; [14],1.05 and 0.91
same,normalised cell number,[2]; [15],1.02 and 1.23
same,activity remaining,[3],105% (inactive)
same,fold change,[4]; stronger effect = lower value,0.942 (inactive)
same,fold change,[4]; measured here: relative caspase fold change +Dox/-Dox,2.52
same,cell count,"[4]; measured here: total cells with miR-34 induction, stronger effect = lower value",11600
same,cell count,[4]; measured here: total cells without miR-34 induction,12300
C/C=C(\C)C(=O)O[C@H]1C[C@@H](OC(C)=O)[C@@]2(C(=O)OC)CO[C@@H]3C2[C@]12CO[C@](O)(C(=O)OC)[C@H]2[C@](C)(C12O[C@@]1(C)[C@H]1C[C@H]2OC2OC=C[C@@]21O)[C@@H]3O (stereo partly drawn),red/green cell ratio (normalised),[2]; [13],1.21 (inactive)
same,normalised cell number,[2]; [14],0.89
same,normalised cell number,[2]; [15],1.08
O=[N+]([O-])c1ccc(CN2CCNCC2)cc1,red/green cell ratio (normalised),[2]; [13],0.74 (inactive)
same,normalised cell number,[2]; [14],1.45
same,normalised cell number,[2]; [15],1.07
C=CCSSCC=C,red/green cell ratio (normalised),[2],1.09 (inactive)
same,normalised cell number,[2]; [14],0.87
same,normalised cell number,[2]; [15],0.95
same,activity remaining,[3],94.6% (inactive)
COc1cc([C@@H]2c3cc4c(cc3[C@H](OC(C)=O)C3COC(=O)[C@@H]32)OCO4)cc(OC)c1OC (stereo partly drawn),red/green cell ratio (normalised),[2]; [13],0.81 (inactive)
same,normalised cell number,[2]; [14],0.2
same,normalised cell number,[2]; [15],0.16
CCSCCC(N)C(=O)O (stereo not drawn),red/green cell ratio (normalised),[2],0.84 (inactive)
same,normalised cell number,[2]; [14],1.26
same,normalised cell number,[2]; [15],1.06
Cc1ncc(C[n+]2csc(CCO)c2C)c(=O)[nH]1,red/green cell ratio (normalised),[2]; [13],0.81 (inactive)
same,normalised cell number,[2]; [14],1.27
same,normalised cell number,[2]; [15],1.03
CN1CC[C@@]2(C)c3cc(O)ccc3N(C)[C@@H]12,red/green cell ratio (normalised),[2]; [13],1.19 (inactive)
same,normalised cell number,[2]; [14],0.88
same,normalised cell number,[2]; [15],1.05
CCCN1CCC[C@@H]2Cc3[nH]ncc3C[C@H]21,period change,[5],-0.035 hour (inactive) and -0.145 hour (inactive)
same,survival,[6],16 (inactive)
same,parasite load remaining,[1],75.7% (inactive) and 34.7% (inactive)
same,viability,[1],68.7% and 143%
same,inhibition,[7],-2% (inactive) and -1% (inactive)
same,fluorescence ratio (interference),[8],1 (inactive)
same,red/green cell ratio (normalised),[2],1.24 (inactive)
same,normalised cell number,[2]; [14],0.89
same,normalised cell number,[2]; [15],1.1
same,remaining activity,[9],126% (inactive)
same,remaining activity,[10],117% (inactive)
same,outcome,[11],inactive
same,z-score,"[12]; MELAS cybrid survival, CellTiter-Glo 48 h, stronger effect = higher value",0.372 (inactive)
same,z-score,"[12]; Rieske KO mouse fibroblast survival, CellTiter-Glo 72 h",-0.161
COc1cc(O)c2c(=O)oc3cc(O)cc(C)c3c2c1,red/green cell ratio (normalised),[2]; [13],0.9 (inactive)
same,normalised cell number,[2]; [14],1.19
same,normalised cell number,[2]; [15],1.07
C[C@H]1COc2c(N3CCNCC3)c(F)cc3c(=O)c(C(=O)O)cn1c23,red/green cell ratio (normalised),[2]; [13],0.98 (inactive)
same,normalised cell number,[2]; [14],1.08
same,normalised cell number,[2]; [15],1.06
CC(=O)O[C@H]1C(=O)[C@@]2(C)C([C@H](OC(=O)c3ccccc3)[C@]3(O)C[C@H](O)C(C)=C1C3(C)C)[C@]1(OC(C)=O)CO[C@@H]1C[C@@H]2O (stereo partly drawn),red/green cell ratio (normalised),[2],0.91 (inactive)
same,normalised cell number,[2]; [14],0.99
same,normalised cell number,[2]; [15],0.9
same,activity remaining,[3],96.8% (inactive)
c1ccc(S[C@@H]2OC3COC(c4ccccc4)OC3[C@H]3NC32)cc1 (stereo partly drawn),red/green cell ratio (normalised),[2]; [13],0.98 (inactive)
same,normalised cell number,[2]; [14],1.08
same,normalised cell number,[2]; [15],1.06
CCC(C)C(=O)O[C@@H]1C[C@@]2(C)[C@H](c3ccoc3)OC(=O)CC23OC2(C)O[C@]14C1(C)[C@@H](CC(=O)OC)C5(C)CC1(O)[C@](O)(C5OC(=O)C1(C)OC1C)[C@@H](OC(C)=O)[C@]34O2 (stereo partly drawn),red/green cell ratio (normalised),[2]; [13],1.2 (inactive)
same,normalised cell number,[2]; [14],0.97
same,normalised cell number,[2]; [15],1.16
N#Cc1c(Cl)nc(NC2CC2)c2ccccc12,red/green cell ratio (normalised),[2]; [13],0.69 (inactive)
same,normalised cell number,[2]; [14],1.32
same,normalised cell number,[2]; [15],0.91
COc1cc([C@@H]2c3cc4c(cc3[C@H](OC(C)=O)C3COC(=O)[C@H]32)OCO4)cc(OC)c1OC (stereo partly drawn),red/green cell ratio (normalised),[2]; [13],1.07 (inactive)
same,normalised cell number,[2]; [14],0.19
same,normalised cell number,[2]; [15],0.2
C[C@]12C=CC(=O)C=C1CCC1C2CC[C@]2(C)C(=O)CCC12 (stereo partly drawn),red/green cell ratio (normalised),[2],1.05 (inactive)
same,normalised cell number,[2]; [14],1.06
same,normalised cell number,[2]; [15],1.12
C[CH2][Hg+].O=C([O-])c1ccccc1[S-].[Na+],red/green cell ratio (normalised),[2]; [13],0.36 (inactive)
same,normalised cell number,[2]; [14],0.18
same,normalised cell number,[2]; [15],0.06
C[C@@H]1CC(Cl)CC[C@H]1C(=O)OC(C)(C)C (stereo partly drawn),red/green cell ratio (normalised),[2],1.02 (inactive)
same,normalised cell number,[2]; [14],1.09
same,normalised cell number,[2]; [15],1.12
same,activity remaining,[3],119% (inactive)
C[C@]12CCC3C(CC[C@H]4C[C@@H](O)CC[C@]34C)C1CCC2=O (stereo partly drawn),red/green cell ratio (normalised),[2],0.99 (inactive)
same,normalised cell number,[2]; [14],1.2
same,normalised cell number,[2]; [15],1.19
same,activity remaining,[3],102% (inactive)
CC(C)=CCC[C@H](C)[C@H]1CC[C@]2(C)C[C@H]3[C@@H](C(=O)C[C@@]3(C)O)/C(C=O)=C\C[C@@H]12,red/green cell ratio (normalised),[2]; [13],0.95 (inactive)
same,normalised cell number,[2]; [14],0.85
same,normalised cell number,[2]; [15],0.8
C[C@@H]1C(=O)OC2[C@H](O)C34[C@@H]5OC(=O)[C@@]3(OC3OC(=O)[C@H](O)[C@@]34[C@H](C(C)(C)C)[C@H]5O)[C@]21O (stereo partly drawn),red/green cell ratio (normalised),[2]; [13],1.08 (inactive)
same,normalised cell number,[2]; [14],0.86
same,normalised cell number,[2]; [15],0.93
CC1(C)C(=O)C=C[C@@]2(C)C1=C(O)C(=O)[C@]1(C)C2CC[C@@]2(C)[C@H](c3ccoc3)C[C@H]3O[C@]321 (stereo partly drawn),red/green cell ratio (normalised),[2],1.22 (inactive)
same,normalised cell number,[2]; [14],0.97
same,normalised cell number,[2]; [15],1.19
same,activity remaining,[3],116% (inactive)
